Test results from ChEMBL document CHEMBL1157539, “Thousands of chemical starting points for antimalarial lead identification” (Nature, 2010).

The molecules below were run on Plasmodium falciparum (assay: GSK_TCMDC: Inhibition of Plasmodium falciparum 3D7 in whole red blood cells, using parasite LDH activity as an index of growth. Test compounds present at 2uM).
Assay type: functional

SMILES | Inhibition [%]
COc1cccc(CNC[C@@H](O)[C@H](Cc2ccccc2)NC(=O)c2cc(NC(C)C)cc(N3CCCCS3(=O)=O)c2)c1.O=CO | 89
CN1CCN(c2cccc(NC(=O)c3ccc(-c4ccc(C#N)cc4)cc3)c2)CC1 | 84
Cc1ccc2c(c1)c(-c1ccccc1)c(-c1ccccc1)n2CC(O)CN1CCN(CC=Cc2ccccc2)CC1 (stereo not drawn) | 98
CC1CN(c2cc(=O)n(Cc3ccc(NC(=O)Nc4ccc(-c5ccccc5)cc4)cc3)cn2)CC(C)N1.O=C(O)C(F)(F)F (stereo not drawn) | 87
Cl.O=C(Nc1ccc(Cl)c(Cl)c1)Nc1ccc2nccc(N3CCNCC3)c2c1 | 99
CC(=O)N[C@H](C(=O)Nc1ccc(-c2ccc(-c3nc4cc(C(F)(F)F)ccc4[nH]3)cc2)cc1)C(C)C | 88
CCc1c[nH]c2c(N3CCCS3(=O)=O)cc(C(=O)N[C@@H](Cc3ccccc3)[C@H](O)CNC(C)(C)c3cccc(C(F)(F)F)c3)cc12.O=CO | 97
CN1CCC(NCc2cccc(-c3cnc(NCc4ccccc4)nc3)c2)CC1.O=C(O)C(F)(F)F | 100
Cc1cc(OCCCN2CCCCC2)ccc1NC(=O)COc1ccc(Cl)cc1C(=O)c1cc(Cl)cc(C#N)c1 | 93
O=C(Nc1cccc(CN2CCN(Cc3ccc(O)cc3)CC2)c1)c1cccc(C(F)(F)F)c1.O=C(O)C(F)(F)F | 91
O=C(Cc1ccc(NC(=O)c2ccc(O)c(-c3cccc([N+](=O)[O-])c3)c2)cc1)NCCN1CCCCC1 | 89
CC(Cc1ccc(NC(=O)COc2ccc(CC(C)NCCc3cccc(Cl)c3)cc2)cc1)NCCc1cccc(Cl)c1 (stereo not drawn) | 100
CCOC(=O)c1nc(-c2ccc(Cl)cc2)[nH]c1NC(=S)NCCCN1CCOCC1 | 92

What follows are molecules tested on Plasmodium falciparum (assay: GSK_TCMDC: Inhibition of Plasmodium falciparum Dd2 in whole red blood cells, using parasite LDH activity as an index of growth. Test compounds present at 2uM).
Assay type: functional

SMILES | Inhibition [%]
CCNc1cc(C(=O)N[C@@H](Cc2ccco2)[C@H](O)CNC2CCCCC2)cc(N2CCCCS2(=O)=O)c1.Cl | 57
COCCNCc1cccc(-c2cc3nccc(Nc4ccc(Oc5ccccc5)cc4)c3cc2Cl)c1 | 99
CCCCCCCN(Cc1ccc(OC(C)(C)C(=O)OCC)cc1)C(=O)Nc1ccccc1OCC | 94
O=C(CC1CCCCC1)NCC(NCCCNc1cc(=O)c2ccccc2[nH]1)c1cc(Br)cc(Br)c1 (stereo not drawn) | 52
O=c1[nH]c2c(cc1CNC1CCCCC1)c(-c1ccc(F)cc1)nn2-c1ccccc1 | 88
CC(C)C(C(=O)Nc1ccc2c(c1)OCO2)c1ccc(Cl)cc1 (stereo not drawn) | 89
Cl.N=c1n(Cc2ccccc2)c2ccccc2n1CC(O)c1ccc(Cl)c(Cl)c1 (stereo not drawn) | 98
COc1ccccc1C1CCN(C2CCC(NC(=O)/C=C/c3ccc(C(F)(F)F)cc3)CC2)CC1 (stereo not drawn) | 7
Cc1ccc(N2C(N)=NC(N)=NC2(C)C)cc1Cl.Cl | 77
CCc1ccc(N2C(=O)C3C(Cc4ccc(OC(C)(C)C)cc4)NC4(C(=O)N(Cc5ccccc5)c5ccc(F)cc54)C3C2=O)cc1 (stereo not drawn) | 49
COc1c(CCNCCCCNCCc2cc(Cl)c3ccccc3c2OC)cc(Cl)c2ccccc12.CS(=O)(=O)O | 100
CC(C)CNC(=O)c1cncc(-c2ccc(CN(C)C3CCN(C)CC3)cc2)c1.O=C(O)C(F)(F)F | 84
NC1CCCN(Cc2cccc(-c3ccc(-c4nc5cc(F)ccc5[nH]4)cc3)c2)C1.O=C(O)C(F)(F)F (stereo not drawn) | 99
CN(C)CCNc1ncnc2c1[nH]c1ccc(Cl)cc12 | 8
N#CC(c1ccc(Br)cc1)c1ccc2c(C(F)(F)F)cc(C(F)(F)F)nc2n1 (stereo not drawn) | 98
Cc1ccc(Nc2nc(N/N=C/c3cc4c(cc3Br)OCO4)nc(Nc3ccc([N+](=O)[O-])cc3)n2)cc1C | 89
Fc1cccc(Cn2ncc3cc(Nc4ncnc5sc(C#Cc6ncc[nH]6)cc45)ccc32)c1 | 30
COc1cccc(NC(=O)NC2CCN(c3ccnc(Nc4cc(OC)c(OC)c(OC)c4)n3)C2)c1 (stereo not drawn) | 57
O=C(NC1CC1)c1ccc2cc(C(=O)N3Cc4ccccc4C(c4ccccc4)C3)ccc2c1 (stereo not drawn) | 64
Nc1nc(N)c2c(CCc3ccc(Cl)c(Cl)c3)cccc2n1 | 83

SMILES | Inhibition [%]
COc1ccccc1CCNc1ncc(F)c(N[C@@H](Cc2ccccc2)C(=O)NCCc2ccccc2)n1.O=C(O)C(F)(F)F | 83
CS(=O)(=O)n1c(CN2CCN(c3ncc(C(F)(F)F)cc3Cl)CC2)nc2ccccc21 | 59
Cc1ccc2nc(C)cc(N/N=C/c3cccc([N+](=O)[O-])c3)c2c1 | 99
O=C(CCC1CCCC1)N(Cc1ccc(-c2ccc(CNCCc3ccccc3)cc2)cc1)C1CCCNC1.O=C(O)C(F)(F)F (stereo not drawn) | 71
O=C(NCCCN1CCN(c2cccc(Cl)c2)CC1)c1ccc(-c2nc3cc(Cl)c(Cl)cc3[nH]2)c(F)c1 | 72
Cc1cc(=NN=Cc2ccc(F)cc2)c2ccc(F)cc2[nH]1 | 30
Cl.c1ccc(-c2ccc3c(Nc4ccc5[nH]ccc5c4)ccnc3c2)nc1 | 78
COc1cccc(CNC[C@@H](O)[C@H](Cc2ccccc2)NC(=O)c2cc(NC(C)C)cc(N3CCCCS3(=O)=O)c2)c1.O=CO | 97
CN1CCN(c2cccc(NC(=O)c3ccc(-c4ccc(C#N)cc4)cc3)c2)CC1 | 7
Cc1ccc2c(c1)c(-c1ccccc1)c(-c1ccccc1)n2CC(O)CN1CCN(CC=Cc2ccccc2)CC1 (stereo not drawn) | 98
CC1CN(c2cc(=O)n(Cc3ccc(NC(=O)Nc4ccc(-c5ccccc5)cc4)cc3)cn2)CC(C)N1.O=C(O)C(F)(F)F (stereo not drawn) | 20
Cl.O=C(Nc1ccc(Cl)c(Cl)c1)Nc1ccc2nccc(N3CCNCC3)c2c1 | 62
CC(=O)N[C@H](C(=O)Nc1ccc(-c2ccc(-c3nc4cc(C(F)(F)F)ccc4[nH]3)cc2)cc1)C(C)C | 76
CCc1c[nH]c2c(N3CCCS3(=O)=O)cc(C(=O)N[C@@H](Cc3ccccc3)[C@H](O)CNC(C)(C)c3cccc(C(F)(F)F)c3)cc12.O=CO | 99
CN1CCC(NCc2cccc(-c3cnc(NCc4ccccc4)nc3)c2)CC1.O=C(O)C(F)(F)F | 67
Cc1cc(OCCCN2CCCCC2)ccc1NC(=O)COc1ccc(Cl)cc1C(=O)c1cc(Cl)cc(C#N)c1 | 16
O=C(Nc1cccc(CN2CCN(Cc3ccc(O)cc3)CC2)c1)c1cccc(C(F)(F)F)c1.O=C(O)C(F)(F)F | 15
O=C(Cc1ccc(NC(=O)c2ccc(O)c(-c3cccc([N+](=O)[O-])c3)c2)cc1)NCCN1CCCCC1 | 3
CC(Cc1ccc(NC(=O)COc2ccc(CC(C)NCCc3cccc(Cl)c3)cc2)cc1)NCCc1cccc(Cl)c1 (stereo not drawn) | 98
CCOC(=O)c1nc(-c2ccc(Cl)cc2)[nH]c1NC(=S)NCCCN1CCOCC1 | 33
